From PubChem BioAssay (NCI)
About 83,000 compounds went through this panel and 20% of them were active in at least one assay; those are over-represented in the sample as a whole.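 Activity criterion: percent growth below 10, measured after cells in 96-well plates were exposed to a single compound concentration for 48 hours.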 Activity calls are given as the source filed them.

Experiments:
Experiment in all cases: NCI-60 one-dose screen, 48 h (100 = growth as untreated, 0 = no growth, -100 = all killed)
Details in all cases: 10 µM unless noted
[1] = tested on: RPMI-8226 leukemia
[2] = tested on: OVCAR-5 ovarian
[3] = tested on: NCI/ADR-RES ovarian
[4] = tested on: BT-549 breast
[5] = tested on: MDA-MB-435 melanoma
[6] = tested on: SW-620 colon
[7] = tested on: MCF7 breast
[8] = tested on: HCC-2998 colon
[9] = tested on: KM12 colon
[10] = tested on: OVCAR-8 ovarian
[11] = tested on: OVCAR-4 ovarian
[12] = tested on: OVCAR-3 ovarian
[13] = tested on: HS 578T breast
[14] = tested on: T-47D breast
[15] = tested on: HCT-116 colon
[16] = tested on: SK-OV-3 ovarian
[17] = tested on: IGROV1 ovarian

Measured: growth

CC(C)Sc1nc(Nc2ccc(S(N)(=O)=O)cc2)c(C#N)c(-c2ccc(F)cc2)n1
inactive: [1] 58.1% | [2] 67.3% | [3] 32.5% | [4] 53.3% | [5] 49.9% | [6] 24.3% | [7] 31.6% | [8] 58.8% | [9] 48.8%

NC(=O)c1c(NC(=O)c2ccc(C3CCCCC3)cc2)sc2c1CCC(=O)C2
active: [1] -15% | [11] -0.0254% | [14] -5.15% | [4] -2.9% | [15] 7.94%
inactive: [10] 14.8% | [2] 23.4% | [12] 22.4% | [13] 35.4% | [6] 10.4% | [7] 10.9% | [9] 15.8%

CN1CCc2c(sc3ncnc(N/N=C/c4ccc(Cl)c(Cl)c4)c23)C1
inactive: [1] 41.4% | [10] 31.8% | [2] 71.4% | [11] 20.9% | [16] 28.3% | [12] 71.5% | [13] 78.5% | [3] 29.6% | [14] 90.4% | [4] 42.2% | [9] 22.8%
active: [6] -68.4% | [7] -47.2% | [15] -64.5% | [8] -47.9%

Cn1ccnc1C(=O)/C=C/c1ccc(NC(=O)Nc2ccc(F)cc2)cc1
inactive: [1] 13.2% | [10] 15.8% | [2] 57.7% | [11] 76.2% | [16] 52.8% | [12] 56.5% | [13] 17.6% | [3] 43.8% | [14] 42.8% | [4] 30.1% | [6] 42.1% | [8] 29.8%

COc1ccc(CNS(=O)(=O)/N=C2\NC(=O)NC2=C(Cl)Cl)cc1
inactive: [1] 15.3% | [10] 10.8% | [2] 37.2% | [11] 69.1% | [17] 43.5% | [12] 30% | [13] 44% | [14] 44% | [6] 27.2% | [7] 18.2%
active: [4] -8.05% | [5] -3.14% | [15] 6.95%

COc1ccc(NC2=CC(=O)C(C)=C(C)C2=O)cc1
inactive: [1] 73.3% | [10] 79.1% | [2] 109% | [11] 43.8% | [17] 89.3% | [13] 110% | [14] 67.5% | [4] 119% | [6] 101% | [7] 71.9% | [15] 80.6% | [9] 101%
active: [12] 9.94%

CCOC(=O)c1sc(N)c(C(=O)OCC)c1C
active: [14] 7.83%
inactive: [1] 42.3% | [10] 65.1% | [2] 67.6% | [11] 62% | [17] 56.9% | [12] 70.5% | [13] 30.9% | [4] 59.9% | [5] 81.2% | [6] 71.6% | [7] 57.9% | [15] 52.8% | [9] 69.1%

Clc1ccc2c(OCCCN3CCOCC3)c3oc4ccccc4c3nc2c1
inactive: [1] 29% | [10] 31.2% | [2] 35.1% | [11] 59% | [16] 71.8% | [12] 69.5% | [13] 38.4% | [3] 36.3% | [14] 40.8% | [4] 80.1% | [5] 33.2% | [6] 19.2% | [7] 10.4% | [8] 46% | [9] 33.1%

COc1ccc(Cc2nn(CC(=O)N/N=C/c3ccc(Cl)cc3)c(=O)c3c(C)noc23)cc1
inactive: [1] 87.4% | [10] 61.9% | [2] 97.3% | [11] 59.2% | [12] 107% | [13] 22.1% | [14] 58.9% | [4] 93.9% | [5] 94.5% | [6] 69% | [7] 83.5% | [15] 36.4% | [9] 85.9%

CCOc1ccc2nc(NC(=O)c3ccc(C(F)(F)F)cc3)sc2c1
inactive: [1] 100% | [10] 107% | [2] 105% | [11] 107% | [17] 113% | [12] 109% | [13] 114% | [4] 98.5% | [5] 96.6% | [6] 103% | [7] 98.6% | [15] 102%

CN1CCN(Cc2ccc(NC(=O)c3cncc(C#Cc4cnc5ccc(N6CCSCC6)nn45)c3)cc2C(F)(F)F)CC1
active: [1] -7.39% | [10] -67.7% | [2] -22.4% | [11] -13.7% | [16] -19.8% | [13] -24.7% | [3] -11.6% | [5] -73.4% | [6] -3.56% | [7] -59.7% | [15] -51.8% | [8] -51.2% | [9] -22.5%
inactive: [14] 34.1% | [4] 40.5%
